Molecules are shown by their SMILES. Active and inactive are the calls of the source. Unless noted, no rule for the calls is given here.

Assay [1] deals with XIP peptide (Xip251-270) binding. The assay is described as follows: XIP fragment 251-270 binding compounds – biochemical, small-molecule microarray, fluorescence 635/667 nm, 0.1 µg/mL protein, primary screen (AID 1182). The following applies: fluorescent protein binding, 635 nm, higher = more signal, called active from +8 up or from −8 down.
Another assay relates to XIP peptide (Xip251-270). Briefly: compounds binding XIP fragment 251-270 – biochemical, small-molecule microarray, fluorescence 635/667 nm, 0.5 µg/mL protein, primary screen (AID 1183). The following applies: fluorescence 635 nm, higher = more signal.
The nature of assay [2]: blood-stage malaria parasite viability loss – strain 3D7, DAPI fluorescence, 100 nL, primary screen (AID 1184).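 Also: parasites grown inside human red blood cells in medium with human serum.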 The conditions noted are these: P. falciparum 3D7 growth, 3 d, higher = more signal.
In assay [3] the target is Homeobox protein Hox-A13 (Mus musculus) (UniProt Q62424). The assay is described as follows: disruptors of Hoxa13 oligonucleotide interaction – biochemical, fluorescence polarization, labeled oligonucleotide, primary screen (AID 1185). The conditions noted are these: Hoxa13:DNA binding, 15 min, higher = more signal, called active from +8 up or from −8 down. For orientation: Polarisation of emitted light reports the rotation of a fluorescent probe.
Sequence of Homeobox protein Hox-A13 (Mus musculus) (Q62424 whole entry, looked up): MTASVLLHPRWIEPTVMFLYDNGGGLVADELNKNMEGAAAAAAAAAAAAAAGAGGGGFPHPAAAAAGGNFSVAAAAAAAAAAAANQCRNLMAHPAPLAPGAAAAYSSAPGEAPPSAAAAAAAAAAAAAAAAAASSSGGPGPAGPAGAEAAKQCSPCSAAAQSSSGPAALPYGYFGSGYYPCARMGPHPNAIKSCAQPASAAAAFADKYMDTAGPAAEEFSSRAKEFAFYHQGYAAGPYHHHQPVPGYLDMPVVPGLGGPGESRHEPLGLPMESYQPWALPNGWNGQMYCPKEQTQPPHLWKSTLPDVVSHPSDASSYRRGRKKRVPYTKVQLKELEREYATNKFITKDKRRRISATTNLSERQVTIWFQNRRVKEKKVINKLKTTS

Assay [4] is described as follows: blockers of DNA damage checkpoint Chk1 activation – imaging, HeLa, hydroxyurea, phospho-Chk1 antibody, percent positive cells, primary screen (AID 1186). The conditions noted are these: hydroxyurea-induced phospho-Chk1 immunofluorescence imaging, higher = more signal.
Assay [5] is described as follows: blockers of DNA damage checkpoint Chk1 activation – imaging, HeLa, hydroxyurea, phospho-Chk1 nuclear intensity, primary screen (AID 1187). The following applies: hydroxyurea-induced phospho-Chk1 immunofluorescence imaging, higher = more signal.

Consider `COCCOC(=O)N1C(=O)[C@@]2(c3cc(C#CCCO)ccc31)[C@H](c1ccc(O)cc1)N1[C@H](c3ccccc3)[C@H](c3ccccc3)OC(=O)[C@H]1[C@@H]2C(=O)Nc1nc2ccccc2s1`, for which the composite z-score in assay [1] is 0.449 (inactive); in the assay on XIP peptide (Xip251-270), 0.635. Also, the z-score is -1.04 in assay [2], -1.98 (inactive) in assay [3], -0.534 (inactive) in assay [4] and -0.733 (inactive) in assay [5].

For `C=C(CCCC)/C(=C/C[C@@H](OC(=O)c1ccncc1)c1cccc(OCCO)c1)c1cc(C(=O)OC)ccc1OC`, the results for the composite z-score (in assay [1]; in the assay on XIP peptide (Xip251-270)) were 1.33 (inactive) and 0.74, respectively. Besides, the z-score in assay [2] is -3.09; in assay [3], -3.11 (inactive); in assay [4] it was 0.0994 (inactive); in assay [5], 0.74 (inactive).

For `O=C1C2C=CC(C(O)c3ccccc3)N(n3cnnc3)C2C(=O)N1Cc1ccccc1` (configuration not stated), the composite z-score in assay [1] was -0.377 (inactive); with XIP peptide (Xip251-270), -0.179. Besides, the z-score in assay [2] was 0.454; in assay [3], -2.02 (inactive); in assay [4], -1.25 (inactive); in assay [5], -1.21 (inactive).

Regarding `CC(C)(C)OC(=O)CC[C@]1(C(=O)NCCN2CCOCC2)N=C(c2ccc(OCCCO)cc2)O[C@H]1c1ccccc1CN=[N+]=[N-]`, the composite z-score in assay [1] was 1.16 (inactive); in the assay on XIP peptide (Xip251-270), 0.58. Also, the z-score was -0.867 in assay [2], -4.75 (inactive) in assay [3], -0.593 (inactive) in assay [4] and -0.6 (inactive) in assay [5].

Turning to `COc1ccc([C@H]2C[C@H]3C(Br)=C[C@]2(OC)C(=O)[C@]32CO2)cc1`, the composite z-score is 0.288 (inactive) in assay [1] and 0.261 with XIP peptide (Xip251-270). For the same compound, the z-score in assay [2] is 0.755; in assay [3], -1.48 (inactive); in assay [4] it was -0.445 (inactive); in assay [5] it was -0.0049 (inactive).

`COc1ccc(CCNC(=O)[C@@]2(c3ccc([N+](=O)[O-])cc3)CC(=O)N(C(C)C)[C@@H]2c2ccc(CO)cc2)cc1`: the composite z-score was 1.25 (inactive) in assay [1] and -0.904 in the assay with XIP peptide (Xip251-270). Moreover, the z-score in assay [2] is -0.303; in assay [3] it was -3.03 (inactive); in assay [4] it was -0.322 (inactive); in assay [5], -0.0259 (inactive).

As to `C=CC[C@]1(C(=O)O)N=C(c2ccc(OCCCO)cc2)O[C@H]1c1ccccc1`, the composite z-score in assay [1] was 1.81 (inactive); in the assay on XIP peptide (Xip251-270), 0.615. The z-score was -1.63 in assay [2], -4.1 (inactive) in assay [3], -0.0836 (inactive) in assay [4] and 0.409 (inactive) in assay [5].

For `CN1C2C=C(c3ccc(CO)cc3)C(C3C(=O)N(C(N)=O)C(=O)C32)C1c1cccs1` (configuration not stated), the composite z-score in assay [1] is 0.549 (inactive); with XIP peptide (Xip251-270) it was 0.92. Besides, the z-score in assay [2] was -1.65; in assay [3], -5.19 (inactive); in assay [4], -1.21 (inactive); in assay [5] it was -1.11 (inactive).

`C=CC[C@@]12N=C(c3ccc(OCCCO)cc3)O[C@@H]1c1ccccc1CN(Cc1ccccc1)C2=O`: the composite z-score in assay [1] is 1.54 (inactive); with XIP peptide (Xip251-270) it was 0.78. Besides, the z-score in assay [2] is -2.61; in assay [3], -1.94 (inactive); in assay [4], -0.367 (inactive); in assay [5], 0.0207 (inactive).

For `O=C(N1CCCCC1)[C@@]1(CCS(=O)(=O)c2ccccc2)N=C(c2ccc(OCCCO)cc2)O[C@H]1c1ccccc1`, the composite z-score is -0.43 (inactive) in assay [1] and 0.23 in the assay with XIP peptide (Xip251-270). The z-score in assay [2] is -2.24; in assay [3] it was -3.65 (inactive); in assay [4] it was -0.61 (inactive); in assay [5], -0.262 (inactive).

For `CCOC(=O)C[C@H]1[C@H](OC(=O)Cc2ccc3c(c2)OCO3)[C@@H](NC(=O)CC(C)C)c2cc(OCCCO)ccc2N1C(=O)c1ccccc1`, the figures for the composite z-score (in assay [1]; in the assay on XIP peptide (Xip251-270)) were 0.443 (inactive) and -0.487, respectively. In addition, the z-score in assay [2] was -0.584; in assay [3], -1.41 (inactive); in assay [4] it was -0.398 (inactive); in assay [5], -0.321 (inactive).

For the compound `C[N+](C)(C)CCCCNC(=O)[C@H]1C[C@H]2C(=O)NCC(=O)N2[C@H]1c1cccc(OCCO)c1`, the results for the composite z-score (in assay [1]; in the assay on XIP peptide (Xip251-270)) were 1.88 (inactive) and 0.839, respectively. The z-score in assay [2] was 0.312; in assay [3], -2.52 (inactive); in assay [4], 0.0452 (inactive); in assay [5], -0.0729 (inactive).

On to `CC1=C([C@H](O)CCc2ccccc2)[C@H](CO)[C@@H]2C(=O)N(Cc3ccccc3)C(=O)[C@@H]2C1`, for which the composite z-score in assay [1] was -0.241 (inactive); with XIP peptide (Xip251-270), -0.0644. In addition, the z-score is -0.793 in assay [2], -4.92 (inactive) in assay [3], -0.698 (inactive) in assay [4] and -0.835 (inactive) in assay [5].

Regarding `COCCOC(=O)N1C(=O)[C@@]2(c3cc(C#CCCO)ccc31)[C@H](c1ccc(OCCO)cc1)N1[C@H](c3ccccc3)[C@H](c3ccccc3)OC(=O)[C@H]1[C@@H]2C(=O)NC[C@H](O)c1ccccc1`, the composite z-score in assay [1] is 0.405 (inactive); in the assay with XIP peptide (Xip251-270), 0.765. The z-score was -2.1 in assay [2], -1.24 (inactive) in assay [3], -0.234 (inactive) in assay [4] and -0.341 (inactive) in assay [5].

As to `COCCOC(=O)N1C(=O)[C@@]2(c3cc(C#CCC(C(=O)OC)C(=O)OC)ccc31)[C@H](c1ccccc1OCCO)N1[C@H](c3ccccc3)[C@H](c3ccccc3)OC(=O)[C@H]1[C@@H]2C(=O)N1CCCCCCC1`, the composite z-score in assay [1] is 0.856 (inactive); in the assay with XIP peptide (Xip251-270), 0.597. The z-score was -1.97 in assay [2], 2.94 (inactive) in assay [3], -0.304 (inactive) in assay [4] and -0.309 (inactive) in assay [5].

Turning to `COC(=O)C1=CC(c2ccc(CO)cc2)=CC(C2CC2)N(Cc2sc3ccccc3c2Cl)C=C1C(=O)OC` (configuration not stated), the composite z-score in assay [1] was 2.17 (inactive); in the assay on XIP peptide (Xip251-270) it was 0.889. Moreover, the z-score in assay [2] is -2.13; in assay [3], -2.26 (inactive); in assay [4] it was -0.288 (inactive); in assay [5], -0.225 (inactive).

As to `C[C@]1(C(=O)NCc2ccccc2)c2ccccc2C(=O)N(Cc2cc(C(F)(F)F)cc(C(F)(F)F)c2)[C@H]1c1ccc(CO)cc1`, the composite z-score was 1.03 (inactive) in assay [1] and -0.105 in the assay on XIP peptide (Xip251-270). Further, the z-score was -1.61 in assay [2], -1.78 (inactive) in assay [3], -1.45 (inactive) in assay [4] and -2.06 (inactive) in assay [5].
